Source: PubChem BioAssay AID2576 (National Center for Advancing Translational Sciences (NCATS), 2010)
Several values for one entry are separate records, joined by “and”; a condition that tells them apart may be missing. Equal values may be shown once. Results filed as inconclusive are left out. Activity calls are given as the source filed them. The call rests on the fitted dose curve; in most records, active means well fitted activation curve with a large enough effect; inconclusive means small, poorly fitted or top-dose-only effect, or effect the other way; inactive means flat fitted curve, though single readings scatter.

biological target: Pyruvate kinase PKM (Homo sapiens) (UniProt P14618); experiment: Secondary LDH Assay for Activators of Human Pyruvate Kinase M2 isoform: for Probe SAR; conditions: purified hPK-M2, LDH-coupled NADH fluorescence kinetic; series mostly up to 58.4 µM; activation: at the top concentration
Source text: NIH Chemical Genomics Center [NCGC] Matthew G. Vander Heiden, M.D., Ph.D. [Harvard Medical School, 77 Avenue Louis Pasteur, Boston, MA 02115] NCGC Assay Overview: Human pyruvate kinase muscle 2 (hPK-M2)enzyme was supplied as a highly purified (>95% pure) preparation from Harvard Medical School and a secondary assay was used to evaluate compounds. This assay couples the formation of pyruvate from hPK-M2 using lactate dehydrogenase (LDH) and NADH. The depletion of NADH is followed in a fluorescent-based kinetic assay that follows the formation of pyruvate to lactate, as catalyzed LDH (described by Hannaert et al., 2002)1 Pyruvate kinase substrates, PEP and ADP, were present in the assay at 0.1 mM and 4 mM respectively. In this kinetic assay initial rates were determined by following the fluorescence of NADH depletion.
NCGC Assay Protocol Summary: Three uL of substrate mix (final concentration, 50 mM Tris-Cl pH 8.0, 200 mM KCl, 15 mM MgCl2, 0.1 mM PEP, 4.0 mM ADP, and 0.2 mM NADH) was dispensed into black-solid 1536 well plates. 23 nL of compounds were delivered by a pin tool and 1 uL of enzyme mix (final concentrations, 10 nM hPK-M2 and 1 uM of LDH) was added. Plates were immediately placed in ViewLux (Perkin Elmer) and NADH fluorescence was determined at 30 second exposure intervals for between 3 and 6 minutes. Data were normalized to the uninhibited and EC100 activation using known activators such as fructose-bis-phosphate.

Sequence of Pyruvate kinase PKM (Homo sapiens) (P14618 whole entry, looked up, canonical isoform): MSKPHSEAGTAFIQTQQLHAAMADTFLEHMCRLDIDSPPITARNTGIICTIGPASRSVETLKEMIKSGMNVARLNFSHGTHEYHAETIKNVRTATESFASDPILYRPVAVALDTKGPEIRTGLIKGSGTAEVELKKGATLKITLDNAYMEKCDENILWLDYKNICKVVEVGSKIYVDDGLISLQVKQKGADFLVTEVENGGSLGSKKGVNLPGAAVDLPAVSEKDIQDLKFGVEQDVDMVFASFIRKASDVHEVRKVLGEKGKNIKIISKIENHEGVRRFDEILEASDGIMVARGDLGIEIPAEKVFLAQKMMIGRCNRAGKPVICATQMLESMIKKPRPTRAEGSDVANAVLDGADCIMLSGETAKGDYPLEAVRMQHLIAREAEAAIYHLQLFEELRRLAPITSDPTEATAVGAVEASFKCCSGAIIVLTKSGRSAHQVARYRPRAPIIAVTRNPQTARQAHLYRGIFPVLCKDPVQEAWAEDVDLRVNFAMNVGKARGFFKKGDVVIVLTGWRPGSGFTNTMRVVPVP

activation, inactive:
O=C1CCc2cc(S(=O)(=O)Nc3ccc(F)cc3)ccc2N1 27%, CC(=O)N1CCCc2cc(S(=O)(=O)Nc3ccc(C)c(C)c3)ccc21 12.3%, COc1ccccc1N1C(=O)c2ccccc2C1=O 7.13%, Cc1ccc(NS(=O)(=O)c2ccc(Cl)cc2)cc1C 20%, Cc1ccc(NS(=O)(=O)c2cccc(F)c2)cc1C 18.4%, Cc1ccc(N[S+](=O)([O-])c2cc3c(cc2CCc2ccccc2)NC(=O)CO3)cc1C 12.6%, CC(=O)N1c2ccc(S(=O)(=O)Nc3ccc(C)c(C)c3)cc2CC1C (stereo not given) 18.2%, O=C1c2ccccc2C(=O)N1c1ccc(O)cc1 4.24%, Cc1cc(N2C(=O)c3ccccc3C2=O)no1 -1.03%, O=C1c2ccccc2C(=O)N1c1cnc2ccccc2c1 21.2%, Cc1ccc(NC(=O)c2ccc3c(c2)CCC(=O)N3)cc1C -2.96%, O=C1c2ccccc2C(=O)N1c1cccc(O)c1 -6.18%, O=C1c2ccccc2C(=O)N1Cc1ccncc1 1.93%, O=C1c2ccccc2C(=O)N1c1cccc(Cl)c1 -2.64%, Cc1ccc(-c2nc3ccc(Cl)cn3c2Nc2ccccc2)o1 -2.32%, O=C1c2ccccc2C(=O)N1c1cccc2ncccc12 3.02%, Cc1ccc(OC2=NS(=O)(=O)c3ccccc32)cc1 -2.38%, O=C1c2ccccc2C(=O)N1c1ccccn1 -0.663%, O=S1(=O)N=C(Oc2ccccc2)c2ccccc21 2.56% [at 82.8 µM], O=C1CCc2cc(S(=O)(=O)Nc3ccncc3)ccc2N1 14.4%, O=C1c2ccccc2C(=O)N1c1ccc(Cl)cc1 16.4%, Cc1nc(-c2ccc(S(=O)(=O)Nc3ccc(C)c(C)c3)s2)cs1 20.2%, COc1ccccc1NS(=O)(=O)c1ccc2c(c1)CCC(=O)N2 20.2%, Cc1ccc(C)c(OC2=NS(=O)(=O)c3ccccc32)c1 -5.9%, COc1ccc(S(=O)(=O)Nc2ccc(C)c(C)c2)cc1 13.8%, O=C1c2ccccc2C(=O)N1Cc1ccccc1 3.92%, CC(=O)Nc1cccc(S(=O)(=O)Nc2ccc(C)c(C)c2)c1 11.3%, Cc1ccc(NS(=O)(=O)c2cc3c(cc2-c2ccsc2)NC(=O)CO3)cc1C 16.6%, COc1cccc(OC2=NS(=O)(=O)c3ccccc32)c1 4.89%, O=C1CCc2cc(S(=O)(=O)Nc3cccnc3)ccc2N1 -4.47%, O=C1c2ccccc2C(=O)N1c1ccncc1 11.9%

Potency, active:
Cc1ccc(NS(=O)(=O)c2ccc3c(c2)CCC(=O)N3)cc1 5.17 µM, CSc1cc2c(s1)c1cnn(Cc3cccc(N)c3)c(=O)c1n2C 0.058 µM, Cc1ccc(NS(=O)(=O)c2cc3c(cc2N(C)C)CCC(=O)N3)cc1C 1.46 µM, Cc1ccc2nc(-c3ccc(C)o3)c(Nc3ccc4c(c3)OCO4)n2c1 29.1 µM, COc1cccc(Cn2ncc3c4sc(S(C)=O)cc4n(C)c3c2=O)c1 (stereo not given) 410 nM and 206 nM, Cn1c2cc(S(C)=O)sc2c2cnn(Cc3cccc(O)c3)c(=O)c21 (stereo not given) 1.03 µM, Cc1ccc(NS(=O)(=O)c2cc3c(cc2Cl)NC(=O)CO3)cc1C 0.819 µM, Cc1ccc(NS(=O)(=O)c2cc3c(cc2C)NC(=O)CO3)cc1C 1.03 µM, CSc1cc2c(s1)c1cnn(Cc3cccc(O)c3)c(=O)c1n2C 0.206 µM
